Bioassay records (PubChem)
This is one part of a sample in which hits are shown more often than they occur.
VP16 counter = VP16 counterscreen qHTS for inhibitors of ROR gamma transcriptional activity; Drosophila S2 Gal4-VP16 UAS-luciferase, luminescence, 20 h; Potency, µM (highest dose often 53.6 µM), without a hit: at the highest dose activity, negative = inhibition, most hits filed as inhibitors; 3.5% of 310,000 active;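 further: Gal4-VP16 expression switched on by copper sulfate through the metallothionein promoter; potency means the concentration at half of the fitted maximal effect; on the % scale 0 is the no-effect control and ±100 the full control effect; nearly all actives have a fitted effect of over 50% in size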
RORgamma inh = qHTS for inhibitors of ROR gamma transcriptional activity | Drosophila S2 Gal4-RORgamma UAS-luciferase reporter, 20 h | AID 2551, 2010 | Nuclear receptor ROR-gamma (Mus musculus), P51450 | Potency, µM (highest dose often 53.6 µM), inactives show at the top dose activity change, negative = inhibition, most hits filed as inhibitors | 5.4% of 310,000 active; further: potency means the concentration at half of the fitted maximal effect; on the % scale 0 is the no-effect control and ±100 the full control effect; nearly all actives have a fitted effect of over 60% in size
Target sequence (P51450 whole entry, looked up, the tested form may be a part): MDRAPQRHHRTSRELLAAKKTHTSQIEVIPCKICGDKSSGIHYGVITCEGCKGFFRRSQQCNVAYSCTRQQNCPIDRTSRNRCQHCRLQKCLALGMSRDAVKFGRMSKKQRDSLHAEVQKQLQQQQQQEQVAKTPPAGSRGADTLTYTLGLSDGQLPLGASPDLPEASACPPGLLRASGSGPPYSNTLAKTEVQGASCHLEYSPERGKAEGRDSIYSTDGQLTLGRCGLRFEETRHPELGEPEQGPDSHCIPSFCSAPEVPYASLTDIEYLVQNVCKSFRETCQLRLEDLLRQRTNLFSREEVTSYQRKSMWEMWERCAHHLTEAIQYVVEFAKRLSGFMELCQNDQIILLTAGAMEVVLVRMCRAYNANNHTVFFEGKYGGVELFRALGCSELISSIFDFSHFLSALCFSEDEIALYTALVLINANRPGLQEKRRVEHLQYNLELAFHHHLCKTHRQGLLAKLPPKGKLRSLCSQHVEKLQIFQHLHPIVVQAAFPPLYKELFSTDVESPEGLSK
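Luciferase reporter read in Schneider cells carrying Gal4-RORγ (mouse) and UAS-Photinus luciferase; cells given compound 1 h before 700 uM copper sulfate induction, then incubated 20 h at ambient temperature.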
ERG Ets-DNA blk = qHTS for Small Molecule Inhibitors of the ERG Ets/DNA interaction; Transcriptional regulator ERG (Homo sapiens), P11308; fluorescence polarization, His-ERG Ets domain / labelled DNA; Potency, µM (highest dose often 76.9 µM), without a hit: at the highest dose FP activity, negative = inhibition, most hits filed as inhibitors; 0.028% of 370,000 active; active means well fitted inhibition curve with a large enough effect in the polarisation, with a control signal flat; inconclusive means small, poorly fitted or top-dose-only effect, or effect the other way, or a change in a side signal; inactive means no such curve, though single readings can be large or run the other way; the % refers to the polarisation;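 further: polarization taken with two DNA probes labelled with fluorescein and Texas red; potency means the concentration at half of the fitted maximal effect; % of control where 0% means no effect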
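His-tagged ERG Ets domain (1 uM in the protein solution; 300mM KCl, 50mM Tris-HCl, 1mM EDTA, 1mM DTT, pH 7.5) received compound, then a probe mix of 5 nM fluorescein-DNA and 100nM Texas-615-DNA. Fluorescence polarization was read for both dyes.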
Giardia killer = Small Molecules that selectively kill Giardia lamblia: qHTS | Giardia lamblia trophozoite viability | activity change, % at 7.66 µM, hits read low | 0.15% of 340,000 active | AID 540267, 2011; in the data active means activity change below about -80%; inconclusive means between about -30% and that limit;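 further: parasites exposed to compound for two days anaerobically before the ATP read; on the % scale 0 is the no-effect control and ±100 the full control effect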
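Viability, read as ATP luminescence: trophozoites at 100 cells/well, compound added, 48 hrs anaerobic at 37 deg C, then 15-30 min room-temperature development before reading.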
a7 integrin act = qHTS for Activators of Integrin-Mediated Alleviation for Muscular Dystrophy; alpha7betagal myoblasts, beta-gal FDG fluorescence, 48 h; Potency, µM (series often up to 38.3 µM), inactives show at the top dose activation, hits mostly activators; 0.064% of 350,000 active; AID 624291, 2012;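 further: potency means the concentration at half of the fitted maximal effect; 100% = response of the positive control SU9516; nearly all actives have a fitted effect of over 60% in size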
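alpha7betagal+/- myoblasts (passage 13, 250/well) treated 48 h at 37C with compounds at 1:260 dilution of DMSO stock. Lysed, then beta-galactosidase activity read as FDG fluorescence (ex 480/em 540) after 30 min, with pre-read for autofluorescence.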
* = called active by the depositor; ? = inconclusive; . = no result given; [ ] = remark or other dose. Unless noted, the call rests on the fitted dose curve; in most records, active means well fitted curve in the direction sought with a large enough effect; inconclusive means small, poorly fitted or top-dose-only effect, or another doubt; inactive means no such curve, though single readings can be large; an effect the other way counts as inactive or inconclusive.

SMILES	VP16 counter	RORgamma inh	ERG Ets-DNA blk	Giardia killer	a7 integrin act
COc1ccc2oc(C(=O)Nc3nc4ccccc4[nH]3)c(C)c2c1	2.8µM*	?	4%	-5	16%
O=c1[nH]c(SCc2c(F)cccc2Cl)nc2c1CCCC2	.	.	1%	.	.
C=CCNC(=O)c1ccc2c3n(nc2c1)-c1ccc(Cl)cc1CO3	.	.	-6%	?	-17%
CCn1c(-c2c(Cl)c(C)nn2C)n[nH]c1=S	-27%	?	2%	-6	32%
N/C(=N\OC(=O)c1cc(Br)ccc1Cl)c1ccccn1	?	-44%	8%	-5	-3%
COC(=O)/C=C/c1c(C)nc(NCc2ccccc2)nc1Cl	-14%	-8%	6%	0	3%
CCOC(=O)CSc1nc2sc3c(c2c(=O)n1CC)CCCC3	.	.	-1%	.	.
CC(/C=C\C=C\c1ccccc1)=N\NC(=O)c1cncc(Br)c1	6.3µM*	4.5µM*	3%	-18	-51%
CS(=O)(=O)N1CCN(c2ccccc2NC(=O)c2ccc3c(c2)OCCO3)CC1	-22%	17%	10%	0	0%
CCNC(=S)/N=C(/Nc1ccccc1)Nc1nc(C)cc(C)n1	3.2µM*	0.79µM*	0%	2	2%
Cc1cccc(C(=O)NC(=S)NNC(=O)COc2ccc(Cl)cc2)c1	?	4µM*	12%	-5	?
CC1=C(C(=O)Nc2ccccc2C)C(c2cccs2)NC(=S)N1 (centres undefined)	-2%	-10%	7%	8	-21%
C/C=C(/C)C#N	9%	-10%	.	.	.
Cc1[nH]n(-c2ccccc2)c(=O)c1/C=N/NC(=O)c1ccccc1F	1µM*	0.5µM*	6%	36	-36%
Nc1nc(CSC(=S)N2CCCCC2)nc(Nc2ccccc2)n1	-15%	?	1%	-14	11%
O=C(Nc1ccc2c(c1)OCCO2)c1ccccn1	14µM*	7.1µM*	-5%	?	25%
Cc1c(Cl)cccc1NC(=S)NCCc1ccc(F)cc1	3.5µM*	4.5µM*	-11%	15	-25%
CCNC(=S)NS(=O)(=O)c1ccc(C)cc1	?	?	7%	7	-14%
O=C(NCc1ccc(F)cc1)c1cc2n(n1)CCCN(Cc1ccc(F)cc1)C2=O	.	.	-3%	.	.
CCn1c(CN2CCCCC2)nc2cc(NC(=O)c3ccc([N+](=O)[O-])cc3)ccc21	.	.	3%	.	.
Cc1ccccc1-n1c([C@@H]2C[C@H]2c2ccccc2)n[nH]c1=S	?	5µM*	20%	-7	1%
CSCCC=O	8%	11%	.	.	.
CCc1ccc(CNC(=O)CN2C(=O)c3cccnc3Oc3ccc(Cl)cc32)cc1	.	.	-1%	.	.
Cc1ccc(-n2c(Cc3cccc4ccccc34)n[nH]c2=S)c(C)c1	?	1.1µM*	-14%	-3	11%
CC(C)(C)c1cc(NC(=O)c2c(F)cccc2Cl)n(-c2ccccc2)n1	8%	-1%	-10%	9	10%
SMILES	VP16 counter	RORgamma inh	ERG Ets-DNA blk	Giardia killer	a7 integrin act
COC(=O)[C@@]1(Cc2ccc(OC)cc2)[C@H]2c3cc(C(=O)N(C)C)n(Cc4ccc(C)o4)c3C[C@H]2CN1C(=O)c1ccccc1	?	-1%	.	.	.
Cc1scc(C(=O)N/N=C/c2ccc(OCC(C)C)cc2)c1C	?	11µM*	4%	5	-35%
COc1ccc(NC(=S)N(CCCN2CCC(C)CC2)Cc2cccs2)cc1Cl	-2%[10 µM]	11µM*	6%	-5	-62%
CN(Cc1nc2ccccc2c(=O)[nH]1)Cc1nc2ccsc2c(=O)[nH]1	5µM*	0.4µM*	4%	7	-33%
NNc1nc2cccnc2n(CCNc2ncc(C(F)(F)F)cc2Cl)c1=O	2%	10µM*	1%	7	11%
O=C(N/N=C/C1C(c2ccccc2)C1(Cl)Cl)c1cccc(Br)c1 (centres undefined)	6.3µM*	4.5µM*	5%	-11	6%
S=c1[nH]nc([C@@H]2C[C@H]2c2ccccc2)n1-c1ccccc1	4µM*	2.8µM*	0%	-21	-13%
COc1ccc(-c2onc(C)c2C)cc1S(=O)(=O)N(C)Cc1ccccc1	.	.	1%	.	.
O=C(NNc1ccccc1[N+](=O)[O-])NC1CCCCC1	-2%	-74%	1%	5	6%
COc1ccccc1/C=C/c1ccc2cccc(O)c2n1	?	4µM*	0%	?	-56%
COc1ccc(C(=O)Nc2nnc(-c3ccccc3)o2)cc1OC	1µM*	0.56µM*	-8%	-12	-24%
O=C(O)C=Cc1ccc(Cn2ccnc2)cc1	4%	-17%	.	.	.
COc1cccc(/C=N/n2c(COc3ccccc3)n[nH]c2=S)c1	?	7.1µM*	4%	-15	9%
COc1ccccc1NC(=S)N(CCN1CCCCCC1)Cc1cccs1	-15%[10 µM]	14µM*	-3%	7	6%
COc1ccc(/C=C/C(=O)NC(=S)Nc2ccccn2)cc1	-28%	?	4%	-16	-22%
COc1ccc(C(=O)NC(=S)NCc2ccccc2)cc1OC	?	3.2µM*	-1%	0	-22%
O=C(Cc1ccccc1F)Nc1nc2ccccc2[nH]1	?	10µM*	-5%	5	22%
Cc1ccc(OCCC(=O)OCC(=O)NC(=O)NC2CCCCC2)cc1	.	.	12%	?	-13%
CCOc1ccc(Nc2c3c(nc4ncnn24)CC(C)CC3)cc1 (centres undefined)	-8%	-24%	2%	24	7%
CCCc1nc2ccccc2c(=O)n1/N=C/c1ccc(O)cc1O	20µM*	?	-5%	-13	-7%
Cc1cc2c(c(=O)n1-c1ccccc1)C1O[C@](c3ccsc3)(Cc3ccccc31)O2	?	-8%[10 µM]	.	.	.
CCCc1c(C(=O)N/N=C/c2cccs2)nnn1-c1nonc1N	6.3µM*	?	-7%	2	23%
Cc1ccc(C(=O)Nc2ccccc2OC(F)F)cc1	18%	22%	-4%	1	-2%
Cc1cc(C(=O)NCc2ccccc2Cl)n(-c2ccccc2)n1	-11%	18%	-2%	-21	-27%
Nc1ccc(-c2nc3c(ccc4ccccc43)[nH]2)cc1	?	0.89µM*	8%	23	-48%
